Sampled rows, rich in hits. Any-hit rate of the full collection: about 13%.
RAM network inh – inhibitors of the yeast RAM network, primary screen, dse1pr::URA3 reporter, 5-FOA selection; inhibition, % at 50 µM; AID 868, 2007; S. cerevisiae dse1pr::URA3 reporter, 5-FOA growth OD615, 2 d; analog-sensitive cbk1-as2 kinase mutant strain; actives 1.8% (n = 190,000);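 active = inhibition above a set limit, 3 SD over mean compound inhibition, cut at about 8.4% in these data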;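 note: 0% = DMSO-only wells with no growth and 100% = 10 µM 1-NA-PP1 full growth; inhibition rescues growth on 5-FOA so higher OD means more RAM inhibition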
WT yeast gro inh – growth inhibition of WT strain, primary screen, mitochondrial fusion inhibitor project, WT and mutant strains, chemical genetic; mitochondrial fusion phenotypic screen; inhibition, % at 10 µM; actives 2.1% (n = 190,000); in the data active = inhibition above about 58%; tested in S. cerevisiae
CHOP inhibitor – inhibitors of CHOP promoter induction, primary screen, cell-based, unfolded protein response, luciferase reporter. actives 3.8% (n = 220,000). CHO-K1 CHOP-promoter luciferase, tunicamycin-induced, 15-18 h. inhibition, % at 10 µM;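 active = compounds that reduced the stress-induced luciferase reporter signal by more than about 70% of percent inhibition, limit read from the data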;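 note: 0% = tunicamycin plus vehicle and 100% = wells without tunicamycin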
L major viab – Leishmania major promastigote growth inhibition, primary screen | actives 9% (n = 200,000) | Leishmania major promastigotes, resazurin fluorescence viability | inhibition, % at 10 µM; in the data active = inhibition above about 50%;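 note: promastigotes grown with compound for 44 hours at 28 °C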
* marks the source's active call; other numbers are inactive results; ! = not active in a repeat.

Results for CCOc1ccccc1NC(=O)C1CCN(C(=O)Cc2ccccc2)CC1 ?
RAM network inh: 1; WT yeast gro inh: 2; CHOP inhibitor: 5; L major viab: -4

How did COc1ccccc1-n1c(-c2ccccc2)c[n+]2c1CCc1ccccc1-2 do in these assays?
RAM network inh: 1; WT yeast gro inh: 63*!; CHOP inhibitor: 6; L major viab: 101*

Results for COC(=O)c1c(NC(=O)CN2CCCc3ccccc32)sc(C)c1C ?
RAM network inh: 3; WT yeast gro inh: -13; CHOP inhibitor: 70*; L major viab: 89*

What do the screens show for `CCCNC(=O)[C@H](C)NC(=O)c1ccc(Br)cc1`?
RAM network inh: 2; WT yeast gro inh: -27; CHOP inhibitor: -9; L major viab: 13

Results for Cc1cccc(C)c1NC(=O)C(c1ccc(Cl)cc1Cl)N1CCCCC1 (centres undefined) ?
RAM network inh: 2; WT yeast gro inh: 22; CHOP inhibitor: 21; L major viab: 26

Results for Cc1nccc(-c2cccc(NC(=O)c3ccccc3Cl)c2)n1 ?
CHOP inhibitor: 11

What do the screens show for `COC(=O)CCSc1cc(NCCOC(C)=O)c([N+](=O)[O-])c2nonc12`?
RAM network inh: 2; WT yeast gro inh: -1; CHOP inhibitor: -11; L major viab: 84*

Results for CC(=O)Nc1cccc(Oc2ncnc3scc(-c4ccc(C(C)C)cc4)c23)c1 ?
RAM network inh: 8; WT yeast gro inh: 72*; CHOP inhibitor: 63; L major viab: 14

Results for CC(=O)OCC(=O)Nc1c(C)cc(C)cc1C ?
RAM network inh: 0; WT yeast gro inh: -21; CHOP inhibitor: -5; L major viab: -6

How did CCCCOc1ccc(C(=O)NCCC(=O)NCCCC(=O)OCC)cc1 do in these assays?
CHOP inhibitor: 18

What do the screens show for `O=C(Nc1nc(-c2ccccn2)cs1)c1ccc([N+](=O)[O-])o1`?
CHOP inhibitor: 43

What do the screens show for `CC(=O)Nc1ccc(S(=O)(=O)NCC(=O)OCC(=O)NC23CC4CC(CC(C4)C2)C3)cc1`?
RAM network inh: 1; WT yeast gro inh: -13; CHOP inhibitor: 12; L major viab: 51*

How did Cc1ccc(NC(=O)C2Cc3ccccc3CN2C(=O)c2ccccc2)cc1Cl (centres undefined) do in these assays?
RAM network inh: 4; WT yeast gro inh: 23; CHOP inhibitor: -12; L major viab: 7

What do the screens show for `Cc1ccc(C(=O)NCC2(c3ccccc3)CCCC2)cc1`?
RAM network inh: 3; WT yeast gro inh: 14; CHOP inhibitor: 33; L major viab: 3

How did O=C1CN(C(=O)c2ccc(Br)o2)C(c2ccccc2)c2cc(Cl)ccc2N1 (centres undefined) do in these assays?
RAM network inh: 3; WT yeast gro inh: 22; CHOP inhibitor: 84*; L major viab: 87*

Results for CC(C)Nc1nnc(SCC(=O)Nc2ccc3c(c2)C(=O)c2ccccc2C3=O)s1 ?
RAM network inh: 1; WT yeast gro inh: 42; CHOP inhibitor: 32; L major viab: 97*

Results for Clc1ccc2c(N/N=C/c3cccnc3)ccnc2c1 ?
RAM network inh: 3; WT yeast gro inh: 28; CHOP inhibitor: -1; L major viab: 100*

How did Cc1ccc(NC(=O)c2ccc(NCCN)c([N+](=O)[O-])c2)cc1Cl do in these assays?
RAM network inh: 0; WT yeast gro inh: -8; CHOP inhibitor: 14; L major viab: 100*

What do the screens show for `CCOC(=O)C1(Cc2cccc(F)c2)CCN(C(=O)c2cnc(C)cn2)CC1`?
RAM network inh: 2; WT yeast gro inh: 18; CHOP inhibitor: -5; L major viab: -5

How did COc1ccc(C2C=C(c3ccc(C)cc3)Nc3ncnn32)cc1 (centres undefined) do in these assays?
RAM network inh: -2; WT yeast gro inh: 6; CHOP inhibitor: -10; L major viab: 2

What do the screens show for `Cc1cc(O)ccc1N/C=C(\C#N)c1nc2ccccc2o1`?
RAM network inh: 6; WT yeast gro inh: -5; CHOP inhibitor: 73*; L major viab: -2

How did CC(C)C(=O)Nc1ccc(C(=O)N/N=C/c2cc(Br)cc(Br)c2O)cc1 do in these assays?
RAM network inh: 8; WT yeast gro inh: -8; CHOP inhibitor: 59; L major viab: 89*

Results for CCn1c(=NC(=O)c2ccc(S(=O)(=O)N3CCOCC3)cc2)sc2cccc(OC)c21 ?
RAM network inh: 6; WT yeast gro inh: 37; CHOP inhibitor: 83*; L major viab: 100*

How did COc1ccccc1C(=O)N(CCC1CCCN1C)c1nc2ccccc2s1 (centres undefined) do in these assays?
RAM network inh: 1; WT yeast gro inh: 4; CHOP inhibitor: -15; L major viab: 100*

How did COC(=O)c1ccccc1NC(=O)CSc1nnc(CNS(=O)(=O)c2ccc(C)cc2)n1C do in these assays?
RAM network inh: 7; WT yeast gro inh: 4; CHOP inhibitor: 6; L major viab: -4

Results for CCc1sc2nc(SCC(=O)Nc3cc(C)on3)n(-c3cccc(OC)c3)c(=O)c2c1C ?
RAM network inh: 6; WT yeast gro inh: 0; CHOP inhibitor: 89*; L major viab: 4

How did Cc1nn(C(=O)c2cccs2)c(C)c1CN1C(=O)c2ccccc2C1=O do in these assays?
RAM network inh: 1; WT yeast gro inh: 10; CHOP inhibitor: 81*; L major viab: -9

What do the screens show for `Fc1cccc(NC(=S)NCc2ccccc2Cl)c1`?
CHOP inhibitor: 3

What do the screens show for `Cc1ccc(Nc2nc(N)nc(CN3CCCCCC3)n2)cc1`?
RAM network inh: 1; WT yeast gro inh: -9; CHOP inhibitor: 8; L major viab: -4

How did C/C(=C/Cc1c(O)cc2oc(C)cc(=O)c2c1O)COC1OC(CO)C(O)C(O)C1O (centres undefined) do in these assays?
RAM network inh: 2; WT yeast gro inh: -2; CHOP inhibitor: 6; L major viab: -3

Results for Brc1ccccc1C1=Nn2c(nnc2-c2ccccc2)SC1 ?
RAM network inh: 2; WT yeast gro inh: 23; CHOP inhibitor: 19; L major viab: -3

Results for COCCn1nnnc1C(c1ccc(OC)c(OC)c1)N1CCN(c2nc3ccccc3s2)CC1 (centres undefined) ?
L major viab: 83*

Results for COC(=O)C1=C(C)N=C2SC(C#N)=C(N)N2C1c1ccc(OC)cc1 (centres undefined) ?
RAM network inh: 0; WT yeast gro inh: -20; CHOP inhibitor: 14; L major viab: -3

How did CSc1ccccc1NC(=O)COc1ccc(Cl)cc1C do in these assays?
RAM network inh: 4; WT yeast gro inh: 50; CHOP inhibitor: 83*; L major viab: 28

How did COc1ccc(/C=N/Nc2cc(C)nc(-n3nc(C)cc3C)n2)cc1 do in these assays?
RAM network inh: 0; WT yeast gro inh: 60*; CHOP inhibitor: 61; L major viab: 96*

How did CC(C1CCN(Cc2nc(C3CC3)no2)CC1)N1CCOCC1 (centres undefined) do in these assays?
RAM network inh: -1; WT yeast gro inh: 6; CHOP inhibitor: 21; L major viab: 78*

Results for CCOC(=O)c1c(C)n(C)c2ccc(OCC(O)CN3CCCCCC3)cc12 (centres undefined) ?
RAM network inh: 0; WT yeast gro inh: 13; CHOP inhibitor: 37; L major viab: 98*

High-throughput results as filed in PubChem BioAssay.
